{
  "source": "PubChem BioAssay AID1159569",
  "about": "(Broad Institute, 2015)",
  "note": "Results with a measured potency or affinity are listed apart. Inconclusive results are not listed. Activity calls are given as the source filed them. How the calls were made is not given here.",
  "data": [
    {"experiment": "HepG2 cell cytotoxicity, dose response, cytotoxicity control, plate reader, dry powder samples (AID 1159569)", "settings": "HepG2 cytotoxicity counterscreen; series mostly up to 50 µM; activity change, negative = cytotoxicity: at the top concentration", "values": [
      {"smiles": "COc1ccc(S(=O)(=O)Nc2cccc3c2O[C@H](CN(C)Cc2ccc(-c4ccccc4)cc2)[C@@H](C)CN([C@H](C)CO)C3=O)cc1", "activity change, negative = cytotoxicity": "-13.1% (inactive)"},
      {"smiles": "C[C@@H]1CN([C@H](C)CO)C(=O)c2cc(/C=C/c3ccccc3)cnc2O[C@H]1CN(C)C(=O)NC1CCCCC1", "activity change, negative = cytotoxicity": "-14.9% (inactive)"},
      {"smiles": "COc1cccc(CN2CC3(CCN(Cc4ccccn4)CC3)c3c([nH]c4cc(OC)ccc34)[C@@H]2CO)c1", "activity change, negative = cytotoxicity": "-31% (inactive)"},
      {"smiles": "COc1ccc(S(=O)(=O)Nc2ccc3c(c2)CC(=O)N([C@@H](C)CO)C[C@H](C)[C@H](CN(C)S(=O)(=O)c2ccc(C)cc2)O3)cc1", "activity change, negative = cytotoxicity": "-23.3% (inactive)"},
      {"smiles": "CCCNC(=O)c1cc2c(c(-c3cccc(-c4cc5ccccc5o4)c3)n1)[C@H](CCO)N(C(=O)NC(C)C)C2", "activity change, negative = cytotoxicity": "-31.5% (inactive)"},
      {"smiles": "COc1ccc2c3c([nH]c2c1)[C@@H](CO)N(Cc1ccccc1)CC31CCN(Cc2cncnc2)CC1", "activity change, negative = cytotoxicity": "-24.7% (inactive)"},
      {"smiles": "COc1ccc2c3c(n(C)c2c1)[C@@H](CO)N(C(=O)c1ccccc1)CC31CCN(C(=O)c2ccccc2)CC1", "activity change, negative = cytotoxicity": "-16.1% (inactive)"},
      {"smiles": "C[C@@H]1CN([C@H](C)CO)C(=O)c2cccc(NC(=O)c3ccc(-c4nccs4)cc3)c2O[C@H]1CN(C)Cc1ccc(C(F)(F)F)cc1", "activity change, negative = cytotoxicity": "-17.9% (inactive)"},
      {"smiles": "CCC(=O)N1CCC2(CC1)CN(S(=O)(=O)c1ccccc1)[C@@H](CO)c1[nH]c3cc(OC)ccc3c12", "activity change, negative = cytotoxicity": "-22.3% (inactive)"},
      {"smiles": "C[C@H](CO)N1C[C@H](C)[C@@H](CN(C)C(=O)Nc2ccc(-c3ccccc3)cc2)OCc2ccccc2-c2c(n(C)c3ccccc23)C1=O", "activity change, negative = cytotoxicity": "7.2% (inactive)"},
      {"smiles": "COc1ccccc1NC(=O)Nc1ccc2c(c1)OC[C@@H](C)N(Cc1ccccc1Cl)C[C@@H](C)[C@H](OC)CN(C)C2=O", "activity change, negative = cytotoxicity": "-18.2% (inactive)"},
      {"smiles": "O=C(c1cccc(F)c1)N1CC(=O)N2[C@H](C1)[C@@H](c1ccc(-c3cccnc3)cc1)[C@@H]2CO", "activity change, negative = cytotoxicity": "-4.42% (inactive)"},
      {"smiles": "COc1ccc(NC(=O)N2CCCCN3[C@@H](CO)[C@H](c4ccc(C#Cc5ccccn5)cc4)[C@@H]3C2)cc1", "activity change, negative = cytotoxicity": "-6.45% (inactive)"},
      {"smiles": "COc1cccc(S(=O)(=O)N(C)C[C@@H]2OCc3ccccc3-c3c(n(C)c4ccccc34)C(=O)N([C@H](C)CO)C[C@@H]2C)c1", "activity change, negative = cytotoxicity": "-41.5% (inactive)"},
      {"smiles": "COc1ccc(-c2ccccc2[C@H]2[C@@H](C#N)N(C(=O)NC(C)C)[C@H]2CO)cc1", "activity change, negative = cytotoxicity": "-17.9% (inactive)"},
      {"smiles": "N#C[C@@H]1[C@H](c2ccccc2C2=CCCCC2)[C@@H](CO)N1C(=O)c1cccc(F)c1", "activity change, negative = cytotoxicity": "-46.1% (inactive)"},
      {"smiles": "C[C@@H]1CN([C@@H](C)CO)S(=O)(=O)c2ccc(C#CC3CCCC3)cc2O[C@H]1CN(C)C(=O)Cc1ccncc1", "activity change, negative = cytotoxicity": "-34.8% (inactive)"},
      {"smiles": "COc1ccc(C#Cc2ccc3c(c2)O[C@H](CN(C)C(=O)Nc2cccc(OC)c2)[C@H](C)CN([C@@H](C)CO)S3(=O)=O)cc1", "activity change, negative = cytotoxicity": "-10.1% (inactive)"},
      {"smiles": "COc1ccc(C#Cc2ccc3c(c2)O[C@@H](CN(C)S(=O)(=O)c2ccccc2F)[C@@H](C)CN([C@@H](C)CO)S3(=O)=O)cc1", "activity change, negative = cytotoxicity": "-31.4% (inactive)"},
      {"smiles": "CC(C)(C)[S@](=O)N1Cc2cc(C(=O)N[C@@H]3CCN(Cc4ccccc4)C3)nc(-c3cccc(-c4cccnc4)c3)c2[C@@H]1CCO", "activity change, negative = cytotoxicity": "4.18% [at 18 µM] (inactive)"},
      {"smiles": "O=C(Nc1ccccc1)N1CCCCN2[C@@H](CO)[C@H](c3ccc(C#Cc4cccnc4)cc3)[C@@H]2C1", "activity change, negative = cytotoxicity": "-28.9% (inactive)"},
      {"smiles": "COc1cccc(-c2cccc(-c3nc(C(=O)NCc4ccc(Oc5ccccc5)cc4)cc4c3[C@@H](CCO)N(S(=O)C(C)(C)C)C4)c2)c1", "note": "(stereo not given in full)", "activity change, negative = cytotoxicity": "-3.88% (inactive)"},
      {"smiles": "Cc1ccc(S(=O)(=O)N(C)C[C@H]2OCc3ccccc3-c3c(n(C)c4ccccc34)C(=O)N([C@@H](C)CO)C[C@@H]2C)cc1", "activity change, negative = cytotoxicity": "-21.5% (inactive)"},
      {"smiles": "COc1ccc(NC(=O)N(C)C[C@@H]2Oc3c(NC(=O)c4nc5ccccc5s4)cccc3C(=O)N([C@@H](C)CO)C[C@H]2C)cc1", "activity change, negative = cytotoxicity": "-23% (inactive)"},
      {"smiles": "CCCC#Cc1ccc([C@H]2[C@@H](CO)N(C(=O)C3CCCCC3)[C@H]2C#N)cc1", "activity change, negative = cytotoxicity": "-36.5% (inactive)"},
      {"smiles": "COc1ccccc1S(=O)(=O)N(C)C[C@@H]1OCc2ccccc2-c2c(n(C)c3ccccc23)C(=O)N([C@@H](C)CO)C[C@@H]1C", "activity change, negative = cytotoxicity": "-23.5% (inactive)"},
      {"smiles": "OC[C@H]1CC[C@@H]2O[C@H](CCc3ccc(C#CCc4ccccc4)cc3)[C@H](n3cc(-c4ccccc4)nn3)C[C@@H]2O1", "activity change, negative = cytotoxicity": "-31.8% (inactive)"},
      {"smiles": "COc1ccc(S(=O)(=O)Nc2ccc3c(c2)CC(=O)N([C@@H](C)CO)C[C@H](C)[C@H](CN(C)S(=O)(=O)c2ccc(OC)cc2)O3)cc1", "activity change, negative = cytotoxicity": "-25.8% (inactive)"},
      {"smiles": "COc1cccc(C#Cc2ccc([C@H]3[C@@H](CO)N(C(=O)C4CCC4)[C@H]3C#N)cc2)c1", "activity change, negative = cytotoxicity": "-47.8% (inactive)"},
      {"smiles": "COc1ccc2c3c([nH]c2c1)[C@H](CO)N(S(=O)(=O)c1ccc(C)cc1)CC31CCN(C(=O)Cc2cccnc2)CC1", "activity change, negative = cytotoxicity": "-5.11% (inactive)"}
    ]}
  ]
}
